# The list is not random: actives were taken first. Their share in the collection is about 7.6%.
# HCV NS3h FP: blocks HCV NS3 helicase binding to DNA | NS3h Cy5-dT15 DNA binding, fluorescence polarization | inhibition, % at 100 µM | 1.6% of 16,000 active;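 active = inhibition above the average over every tested compound plus 3 SD, cut at about 40% in these data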
# Cy5 interf NS3h: enhances or quenches Cy5 fluorescence in NS3h assay. fluorescence interference ratio at 100 µM. Cy5-dT15 DNA with NS3h, fluorescence interference; actives lie on both sides; signal over control mean, under 1 quenches. 6% of 16,000 active. AID 720488;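 active = compound fluorescence over control fluorescence at most 0.8, a quencher, or at least a set upper limit, an enhancer; inactive = ratio between 0.8 and the set upper limit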
# HCV NS3h conf: hepatitis C NS3 helicase inhibition, confirmation; inhibition, % at 100 µM; NS3h binding to Cy5-dT15 DNA, fluorescence polarization; shares compounds with HCV NS3h FP; 20% of 240 active;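 active = percent inhibition of 50% or more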
# SSB FP counter: counter-screen for HCV NS3 helicase inhibitors: E. coli SSB binding; E. coli SSB binding Cy5-dT15, fluorescence polarization; AID 720486; inhibition, % at 100 µM; shares compounds with HCV NS3h FP; 40% of 240 active;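 active = inhibition of at least 50%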;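 also: displacers lower Cy5 polarization so higher inhibition means more SSB displaced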
# Target sequence (P0AGE0 whole entry, looked up): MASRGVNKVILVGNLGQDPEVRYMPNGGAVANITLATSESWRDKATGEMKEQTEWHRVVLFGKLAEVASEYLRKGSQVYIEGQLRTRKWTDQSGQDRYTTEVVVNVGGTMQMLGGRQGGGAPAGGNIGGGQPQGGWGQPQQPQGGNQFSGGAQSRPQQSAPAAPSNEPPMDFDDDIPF
# Cy5 SSB fluor CB: enhances or quenches Cy5-DNA fluorescence with E. coli SSB; fluorescence interference ratio at 100 µM; 8% of 240 active; AID 720487; Cy5-dT15/E. coli SSB fluorescence interference; actives lie on both sides; shares compounds with HCV NS3h FP;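 active = fluorescence interference ratio at or above 1.2, signal boosting, or at or below 0.8, signal quenching; inactive = ratio between 0.8 and 1.2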;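 also: ratio of compound well signal to mean negative control signal so 1 means no effect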
# Cy5 interf conf: Cy5 fluorescence interference, confirmation counter-screen | AID 720489 | fluorescence interference ratio at 100 µM, hits read low | Cy5-dT15 DNA/NS3h fluorescence interference counterscreen | shares compounds with HCV NS3h FP | 44% of 240 active;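 active = fluorescence interference ratio at or below 0.8 quencher or at or above a set limitenhancer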;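 also: ratio of compound fluorescence to mean of negative controls so 1 means no interference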
# An asterisk follows results filed as active; . = no result shown; + = active, no number.
SMILES,HCV NS3h FP,Cy5 interf NS3h,HCV NS3h conf,SSB FP counter,Cy5 SSB fluor CB,Cy5 interf conf
Cc1ccc(C2C(=C(O)c3ccccc3)C(=O)C(=O)N2c2nncs2)cc1 (stereo not drawn),2.3,1.04,.,.,.,.
Cc1cccc(N2C(=O)NC(=O)/C(=C\c3cc(Br)c(O)c([N+](=O)[O-])c3)C2=O)c1,31.5,0.988,31.9,62.4*,0.928,0.75*
O=C1C=CC(=O)N1c1ccc([N+](=O)[O-])cc1Br,88.3*,0.916,61.6*,0.5,0.939,0.758*
COc1cc(N)ccc1-n1c(C)ccc1C,68.0*,0.703*,7.6,22.3,0.688*,0.614*
CCOc1ccccc1NC(=O)c1ccc([N+](=O)[O-])cc1,-7.3,1.02,.,.,.,.
COc1ccc(OC)c(NC(=O)c2cccc(Cl)c2Cl)c1,14.5,0.925,.,.,.,.
O=C1NC(=S)S/C1=C\c1ccc(Oc2ccc([N+](=O)[O-])cn2)cc1,39.1,1.04,25.6,4.1,0.977,0.724*
CCc1ccc(NC(=O)c2ccc(C)c([N+](=O)[O-])c2)cc1,-5.0,1.01,.,.,.,.
O=C1NC(=O)N(c2ccc(Cl)cc2)C(=O)/C1=C/c1ccc(O)c(Cl)c1,74.5*,1.04,21.4,34.5,0.971,0.862
CCCCOc1ccc(-c2c(C#N)c(N)nc(SCc3ccc(Cl)cc3)c2C#N)cc1,-9.4,0.993,.,.,.,.
COc1ccc(/C=N\NC(=O)/C(=C\c2ccc3c(c2)OCO3)NC(=O)c2ccccc2)c(O)c1,20.5,1.01,.,.,.,.
CC(C)N=C1NS(=O)(=O)c2cc([N+](=O)[O-])ccc21,-3.5,0.997,.,.,.,.
O=C(Nc1cccc(Cl)c1)Nc1nnc(-c2ccc(Cl)cc2Cl)s1,16.8,0.747*,.,.,.,.
O=C(/C=C/c1ccco1)Nc1ccc(O)cc1C(=O)O,61.1*,1.05,39.4,92.7*,0.905,0.996
CCOC(=O)c1ccc(NC(=O)CN(c2ccc(OC)cc2)S(=O)(=O)c2ccc(C)cc2)cc1,7.1,1.01,.,.,.,.

# Screening data as filed in PubChem.
